Measured values from PubChem BioAssay AID624172 (National Center for Advancing Translational Sciences (NCATS), 2012).
The whole screen tested about 380,000 compounds, of which about 25 (0.007%) were called active. The call rests on the fitted dose curve; in most records, active means well fitted activation curve with a large enough effect; inconclusive means small, poorly fitted or top-dose-only effect; inactive means no such curve, though single readings can be large or run the other way. Not all results are given here.

molecular target: Glucagon-like peptide 1 receptor (Homo sapiens) (UniProt P43220); test: qHTS of GLP-1 Receptor Agonists; conditions: HEK293 GLP-1R CRE-luciferase, luminescence, 4-6 h, cells express a hypersensitive GLP-1R form; series mostly up to 45.6 µM; activation: at the top concentration; further: % of control where 0% means no effect
Sequence (P43220 whole entry, looked up): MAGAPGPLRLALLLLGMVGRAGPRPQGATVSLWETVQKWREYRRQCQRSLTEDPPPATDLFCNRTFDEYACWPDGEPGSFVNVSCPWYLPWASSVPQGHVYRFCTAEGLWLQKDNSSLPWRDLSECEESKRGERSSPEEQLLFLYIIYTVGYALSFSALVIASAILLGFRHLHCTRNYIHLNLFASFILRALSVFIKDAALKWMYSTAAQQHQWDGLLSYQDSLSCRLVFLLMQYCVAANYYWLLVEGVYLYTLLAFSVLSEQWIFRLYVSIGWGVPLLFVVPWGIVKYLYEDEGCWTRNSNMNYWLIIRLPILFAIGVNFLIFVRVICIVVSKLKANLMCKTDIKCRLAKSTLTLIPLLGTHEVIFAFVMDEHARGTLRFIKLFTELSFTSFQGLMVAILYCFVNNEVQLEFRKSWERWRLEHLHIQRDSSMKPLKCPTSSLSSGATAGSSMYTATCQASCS
Source text: The overall goal of this project was to develop a novel assay for discovering small molecule ligands for class B1 G protein-coupled receptors (GPCRs). Very few agonists (or inverse agonists) with generally weak activity for this entire group of physiologically important receptors are known to date. To establish proof-of-principle that this critical bottleneck can be overcome with a suitable screening approach, our studies focused on the class B1 receptor for glucagon-like peptide-1 (GLP-1R), a potential therapeutic target for diabetes and neurodegenerative disease.
The assay was developed in a "mix and measure" format using a cell-based functional readout. Toward this goal, stably transfected HEK293 cell clones were established that co-express (i) a cAMP-responsive luciferase reporter gene, and (ii) GLP-1Rs that upon ligand interaction either stimulate (agonists) or inhibit (inverse agonists) luciferase activity. In different cell lines to be used for screening, expressed GLP-1Rs are specifically optimized for high sensitivity detection of either weak agonists (hypersensitive receptor) or inverse agonists (constitutively active receptor mutant). In addition, control cell lines were developed that express either the cAMP-responsive reporter gene without recombinant GLP-1Rs (enabling initial exclusion of GLP-1R independent effects of candidate probes), or the reporter gene together with wild type GLP-1Rs (for confirmation of probe activity at this receptor), or the reporter gene in combination with the constitutively active orphan receptor GPR119 (enabling initial exclusion of GLP-1R independent inhibitory effects of candidate inverse agonists).
To that end, this assay was optimized for 1536-well format and screened against the MLSMR.
NIH Molecular Libraries Probe Production Network [MLPCN]
NIH Chemical Genomics Center [NCGC]
PI Name: Martin Beinborn, Tufts Medical Center
In a white solid 1536-well plate, 6 uL of cells are dispensed in DMEM without phenol red, 10% Nu serum, and 1% pen-strep medium. The plates are then incubated for 12 hours at 37 deg C at 5% CO2 before 23 nL of compounds are added. After a 4-6 hr incubation at37 deg C and 5% CO2, 3 uL of detection reagent are added and after a 12 min incubation at RT, a luminescent read is obtained on the ViewLux.

activation, inactive:
CC1=Nc2cc(C(=O)N3CCC(C)CC3)ccc2Sc2ccc(Cl)cc21 0.558%, Cc1cn([C@H]2CC(F)[C@@H](CO)O2)c(=O)[nH]c1=O (some centres not stated) 7%, Cc1cccc(-n2c(=O)c3c(c4cc(C)ccc4n3C)n(CC(=O)Nc3ccccc3Cl)c2=O)c1 0.522%, O=C(O)CCCCC(=O)O -6.16%, Cc1ccc(CCNC(=O)Cn2c(-c3cccs3)cc3cc(F)ccc32)cc1 -0.201%, CC(C)(O)c1ccccc1CC[C@H](SCC1(CC(=O)O)CC1)c1cccc(/C=C/c2ccc3ccc(Cl)cc3n2)c1 5.38%, CO/N=C(\C(=O)N[C@@H]1C(=O)N2C(C(=O)O)=C(Cn3nnc(C)n3)CS[C@H]12)c1csc(N)n1 -4.78%, COc1ccc(CCNC(=O)CCCCn2c(=O)c3ccccc3n(Cc3ccccc3C)c2=O)cc1OC 12.4%, CCOc1ccc(CNCCSc2nnnn2C)cc1 -0.857%, CC(O)COc1ccccc1 (configuration not stated) -2.13%, Cc1ccc(C(=O)Nc2ccc(OCc3cc(=O)n4c5c(sc4n3)CCCC5)cc2)cc1 -0.745%, COc1cc([C@@H]2c3cc4c(cc3[C@@H](O[C@@H]3O[C@@H]5CO[C@@H](C)O[C@H]5[C@H](O)[C@H]3O)[C@H]3COC(=O)[C@H]23)OCO4)cc(OC)c1OP(=O)(O)O -0.904%, Cn1c(=O)c2c(nc(NCCc3ccccc3)n2Cc2ccccc2Br)n(C)c1=O 1.23%, COc1ccccc1-c1ccnc2[nH]n(-c3ccccc3)c(=O)c12 0.335%, CN(C)CCCn1c(-c2ccc(Cl)cc2)csc1=Nc1ccccc1 15.8%, COc1cc(C[C@H]2NCCc3cc(O)c(O)cc32)cc(OC)c1OC 25.4%, O=C(Nc1cccc2cccnc12)c1cccc2c(Br)cccc12 0.0139%, COc1ccc(CCNC(=O)CCc2c(C)nc3c(c(C)nn3-c3ccc(C)c(C)c3)c2C)c(OC)c1OC -0.6%, CCn1cc(C(=O)OCC(=O)Nc2cc(C)cc(C)c2)c(=O)c2ccc(C)nc21 -2.48%, CN(CC(=O)Nc1ccccc1F)S(=O)(=O)c1ccc2c(c1)c(=O)n(C)c(=O)n2C -1.36%, Cc1c(O)cc2c(c1C)O[C@](C)(CCC[C@H](C)CCC[C@H](C)CCCC(C)C)CC2 7.18%, COc1ccc(C2(C#N)CCC(C(=O)O)CC2)cc1OC1CCCC1 (configuration not stated) -2.56%, Cc1ccc(NC(=O)c2oc3ccccc3c2NC(=O)Cc2cccs2)cc1 0.593%, NNc1nnc(NN)c2ccccc12 12.5%, O=C(C1CCCN(S(=O)(=O)c2cccc3nonc23)C1)N1CCN(c2ccccc2F)CC1 (configuration not stated) -1.48%, COc1cccc(NC(=O)N(Cc2cn(C)c3ccccc23)C2CCCCCC2)c1 -6.68%, COc1ccc2[nH]c3c(c2c1)CCN(C(=O)CCC1CCCC1)C3c1ccc(F)cc1 (configuration not stated) 0.944%, Nc1ccccc1N 1.01% [at 96 µM], NNc1nnc(Cc2ccncc2)c2ccccc12 -3.34%, CC(=O)OCC(=O)[C@@]1(O)CC[C@@H]2[C@H]3CCC4=CC(=O)C=C[C@]4(C)[C@]3(F)[C@@H](O)C[C@@]21C -1.89% [at 19.8 µM], CCC(CC)C(=O)N1CCc2cc(OC)c(OC)cc2C1COc1ccc(F)cc1 (configuration not stated) 18.6%, CCC[C@H]1C(=O)N2C(N(C)C)=Nc3ccc(C)cc3N2C1=O 2.77% [at 19.8 µM], C=C1C(=CC=C2CCC[C@@]3(C)[C@@H]2CC[C@H]3[C@H](C)CCCC(C)C)C[C@@H](O)C[C@@H]1O 7.68%, O=C1C(c2[nH]c3ccccc3c2O)=Nc2ccccc21 17.2%, CC(=O)OC[C@H]1O[C@@H](O[C@H]2[C@H](O)[C@@H](OC(=O)c3ccccc3C(=O)O)[C@H](O)O[C@@H]2COC(C)=O)[C@H](O)[C@@H](OC(=O)c2ccccc2C(=O)O)[C@@H]1O 5.47%, COc1ccc(CNC(=O)c2cc3cccc(OC)c3oc2=O)cc1 -5.88%, O=C(C1CC1)N1CCc2cc(Br)cc(S(=O)(=O)N3CCN(c4ccccc4F)CC3)c21 0.0455%, O=C(O)CCC(=O)O -1.33%, COc1ccc(OC)c([C@H](O)CNC(=O)CN)c1 1.93% [at 19.8 µM], O=C(NC1CCCCC1)c1ccc2c(c1)N(Cc1ccc(Cl)cc1)C(=O)c1ccccc1S2=O (configuration not stated) -3.48%, Cc1ccc(C)c(CN2C(=O)c3ccccc3S(=O)c3ccc(C(=O)N4CCOCC4)cc32)c1 (configuration not stated) -0.515%, COc1ccc(S(=O)(=O)NCCSc2nnnn2-c2ccccc2)cc1 0.741%, CC(=O)OC1C([N+]2(C)CCCCC2)C[C@H]2C3CC[C@H]4C[C@H](OC(C)=O)C([N+]5(C)CCCCC5)CC4(C)C3CCC12C (some centres not stated) -1.14%, CCOC(=O)Cc1cccc(-c2cc(CCCCCCc3ccc(O[C@H]4O[C@H](COC(C)=O)[C@@H](OC(C)=O)[C@H](OC(C)=O)[C@@H]4OC(C)=O)c(-c4cccc(CC(=O)OCC)c4)c3)ccc2O[C@H]2O[C@H](COC(C)=O)[C@@H](OC(C)=O)[C@H](OC(C)=O)[C@@H]2OC(C)=O)c1 2.49%, O=C(CCn1c(=O)c2ccccc2n(Cc2ccc(Cl)cc2)c1=O)NCc1ccc2c(c1)OCO2 -0.608%, COc1ccc(-c2nc3ccccc3s2)cc1NC(=O)COc1ccccc1C 5.28%, CSc1ccc(C2C(C(=O)Nc3ccccc3)=C(C)Nc3nc4ccccc4n32)cc1 (configuration not stated) 5.83%, O=C(O)[C@@H](S)[C@H](S)C(=O)O -4.55%, CCC(C)C1OC2(C=CC1C)CC1CC(C/C=C(/C)C(OC3CC(OC)C(OC4CC(OC)C(NC(C)=O)C(C)O4)C(C)O3)C(C)/C=C\C=C3\COC4C(O)C(C)=CC(C(=O)O1)C34O)O2 (configuration not stated) -1.5%, CCc1nc2onc(C)c2c(=O)n1CC(=O)O -2.43%, CC1=C(C(=O)OCC2CCCCC2)C(c2c(F)cccc2Cl)CC(=O)N1 (configuration not stated) 0.542%, CCCCCn1c(CCNC(=O)c2ccc(F)cc2)nc2ccccc21 -6.1%, O=c1cc2nc(-c3ccccc3)nc(SCCOc3ccc(Cl)cc3)n2[nH]1 0.394%, C[C@H]1C[C@H]2[C@@H]3CCC4=CC(=O)C=C[C@]4(C)[C@@H]3C(=O)C[C@]2(C)[C@@]1(O)C(=O)CO 8.98%, COc1cc2c(cc1OC)CC(=O)N(CCCN(C)C[C@H]1Cc3cc(OC)c(OC)cc31)CC2 -1.07%, COc1cccc(CNC(=O)c2ccc3c(Cl)c4c(nc3c2)CCCC4)c1 -2.18%, COc1cccc(C(=O)NC2(C(F)(F)F)C(=O)Nc3c2c(=O)[nH]c(=O)n3-c2ccc(C)cc2)c1 (configuration not stated) -1.9%, Cc1ccc(C)c(N2CCN(C(=O)CN3C(=O)COc4ccc(S(=O)(=O)N5CCCCCC5)cc43)CC2)c1 0.958%, CCn1cc(C(=O)N(C)Cc2ccccc2)c(=O)c2cc(S(=O)(=O)N3CCCCCC3)ccc21 1.72%, Cc1cccc(Cc2c(C)nc3nc(SCc4ccccc4Cl)nn3c2C)c1 -0.0641%, Oc1ccccc1-c1nc2ccc(Cl)cn2c1Nc1ccc2c(c1)OCCO2 0.836%, COc1cc(C(=O)Nc2ccc(OCc3cc(=O)n4cc(C)sc4n3)cc2)cc(OC)c1OC 0.983%, COc1ccc(NC(=O)C2CCCN(S(=O)(=O)c3cccc4nonc34)C2)cc1Cl (configuration not stated) 1.17%, CCC(C)[C@@H](N)C(=O)O (some centres not stated) -4.44%, CCCc1c2oc(C(=O)O)cc(=O)c2cc2c(=O)cc(C(=O)O)n(CC)c12 2.28%, CCCCCCCCCCCCCCCCO 7.22%, O=S(O)CNc1ccc(S(=O)(=O)c2ccc(NCS(=O)O)cc2)cc1 -1.51%, CCCN(CC)[C@@H](CC)C(=O)Nc1c(C)cccc1C 12.7%, CN1CC(O)c2cc(N=NC(N)=O)c(O)cc21 (configuration not stated) 4.42%, O=C(Cn1nc(C(F)(F)F)c2c1CCCC2)Nc1ccc(Cl)cc1 -5.59%, CCOc1ccc(OCC)c(NC(=O)CN(c2ccc(C)cc2)S(=O)(=O)c2c(C)n[nH]c2C)c1 -3.92%, CCOC(=O)c1ccc(NC2=CC(c3ccc(OCC)cc3)N(c3ccc(C(=O)OCC)cc3)C2=O)cc1 (configuration not stated) 6.97%, CN(Cc1ccccc1)c1ncnc2onc(-c3ccc(F)cc3)c12 19.7%, O=C(Nc1ccc(O)cc1)c1ccccc1O -6.64%, O=P(O)(O)OC[C@H](O)CO 3.23%, COc1cccc(NC(=O)C2CCN(c3cc(C)nc4c(-c5ccc(Cl)cc5)c(C)nn34)CC2)c1 1.15%, COC(=O)CC1Oc2ccccc2-n2cc(-c3ccccc3)nc21 (configuration not stated) 1.91%, CCOC(=O)c1cccc(NS(=O)(=O)c2cn(C)c(C)n2)c1 7.08%, CCOc1ccc(N(CC)C(=O)C2CCN(S(=O)(=O)c3cccc4nonc34)CC2)cc1 0.873%, COc1ccnc(C[S@@](=O)[C@@H]2Nc3ccc(OC(F)F)cc3N2)c1OC 7.88%, O=C(Nc1c(-c2ccc(F)cc2)nc2ccccn12)c1cccc(F)c1 0.824%, CC1(C)OC2CO[C@]3(COS(N)(=O)=O)OC(C)(C)OC3C2O1 (some centres not stated) 10.6%, COC(=O)c1scc(-c2ccccc2)c1S(=O)(=O)Nc1ccccc1 -3.22%, COc1ccc(C)cc1NC(=O)C(=O)NCCc1sc(-c2cccc(C)c2)nc1C 14.1%, COc1ccc(-c2noc(CCC(=O)N(C)c3ccccc3C)n2)cc1 -0.858%, C/C=C/C=N/NC(=O)c1ccncc1 0.223%, COc1ccc2cc(CNc3ccc(OC)c(OC)c3)c(=O)n(CC(=O)Nc3ccccc3F)c2c1 -0.472%, COc1cc2[nH]c(C)c(CCN3CCN(c4ccccc4)CC3)c2cc1OC 1.59%, COC(=O)C1=C(c2ccccc2)c2ccccc2S(=O)(=O)N1CC(=O)Nc1ccccc1C(F)(F)F -1.05%, COc1cc(C(CC(=O)NCCC(C)C)N2Cc3ccccc3C2=O)cc(OC)c1OC (configuration not stated) -3.2%, CC1(C)[C@H](O[C@H]2O[C@H](C(=O)O)[C@@H](O)[C@H](O)[C@H]2O[C@@H]2O[C@H](C(=O)O)[C@@H](O)[C@H](O)[C@H]2O)CC[C@@]2(C)[C@H]1CC[C@]1(C)[C@H]2C(=O)C=C2[C@H]3C[C@@](C)(C(=O)O)CC[C@]3(C)CC[C@]21C -3.71%

outcome, inactive:
CC1(C)OC[C@@H](COC(=O)CCc2ccc(OC[C@@H](O)CNCCNC(=O)N3CCOCC3)cc2)O1
